Results taken from PubChem BioAssay (NCI).
Compounds without any hit were thinned out: in the full panel of roughly 83,000, 20% have a hit.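 Activity criterion: percent growth below 10, measured after cells in 96-well plates were exposed to a single compound concentration for 48 hours.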 A number with no mark means an inactive call. Activity calls are given as the source filed them.

Columns and labels:
Assay in all cases: NCI-60 one-dose screen, 48 h (100 = growth as untreated, 0 = no growth, -100 = all killed)
Details in all cases: 10 µM unless noted
NCI-H23 lung = system: NCI-H23 lung
NCI-H226 lung = system: NCI-H226 lung
NCI-H322M lung = system: NCI-H322M lung
HOP-62 NSCLC = system: HOP-62 NSCLC
NCI-H460 lung = system: NCI-H460 lung
HOP-92 NSCLC = system: HOP-92 NSCLC
NCI-H522 lung = system: NCI-H522 lung
A549/ATCC NSCLC = system: A549/ATCC NSCLC
786-0 renal = system: 786-0 renal
COLO 205 colon = system: COLO 205 colon

| SMILES | growth (NCI-H23 lung) | growth (NCI-H226 lung) | growth (NCI-H322M lung) | growth (HOP-62 NSCLC) | growth (NCI-H460 lung) | growth (HOP-92 NSCLC) | growth (NCI-H522 lung) | growth (A549/ATCC NSCLC) | growth (786-0 renal) | growth (COLO 205 colon) |
| --- | --- | --- | --- | --- | --- | --- | --- | --- | --- | --- |
| O=C1/C(=C/c2ccc(F)cc2)C=C(c2ccccc2)N1CCc1ccccc1 | 70.8% | 51.9% | 65.6% | -3.68% (active) | 61.3% | 7.45% (active) | 42.9% | 40.8% | 27.6% | 71.9% |
| COc1ccc2cc(-c3cc(OC)c(OC)c(OC)c3)c(=O)oc2c1 | 79.8% | 78.4% | 103% | 68.3% | 84.4% | 79.2% | 48.3% | 42.1% | 68.2% | 83.3% |
| Cc1cc(NCc2cc(Nc3ccnc4cc(Cl)ccc34)ccc2F)nc(Cl)n1 | 32.8% | 52.4% | 71.9% | 54.5% | 48.4% | 31.9% | 36.2% | 56.7% | 50.7% | 44.2% |
| COc1cc(C2CC(=O)Nc3c2c(C)nn3-c2nc3ccccc3[nH]2)c(OC)c2c1OCO2 (stereo not given) | 86.9% | 84.8% | 86.9% | 75.8% | 66.7% | 85% | 71.2% | 52.4% | 78.6% | 91.9% |
| O=c1[nH]nc(-c2ccccc2)c2c(-c3ccccc3)onc12 | 50.4% | 55.4% | 59.8% | 34.4% | 17% | -6.41% (active) | -22.5% (active) | 58.5% | 45% | 11.3% |
| C=C(C)[C@@H]1CC[C@]2(C)[C@H](CC=C3[C@@H]4CC(C)(C)CC[C@]4(C(N)=O)CC[C@]32C)[C@@]1(C)CCC#N | 27.9% | 49.7% | 72.1% | 56.7% | 12.8% | 32% | 7.77% (active) | 17.6% | 26.1% | -12.1% (active) |
| CCN1CCN(c2nc(C)cc(NCc3cc(Nc4ccnc5cc(Cl)ccc45)ccc3F)n2)CC1 | 46.5% | 69.1% | 50.5% | 12% | -12.6% (active) | 36% | -14.8% (active) | 28% | -51.2% (active) | -56.4% (active) |
| O=C1OC(c2nc3ccccc3s2)=C/C1=C\c1ccc(O)cc1 | 98.9% | 99.5% | 110% | 91.8% | 101% | 87.9% | 91.4% | 109% | 107% | 102% |
| CCN(CC)c1ccc2nc3c4ccccc4c(=NC(=O)c4ccccc4-c4c5ccc(N(CC)CC)cc5[o+]c5cc(N(CC)CC)ccc45)cc-3oc2c1 | 10.9% | 76.5% | 11.6% | 17.4% | -54.1% (active) | 1.45% (active) | -5.73% (active) | 14.5% | -28.3% (active) | -80.1% (active) |
| COc1ccc(N=C(c2ccccc2)C2C(=O)c3ccccc3C2=O)cc1 | 99.4% | 96.8% | 105% | 97% | 96.4% | -11.2% (active) | 67% | 93.6% | 97.3% | 102% |
| COc1cc(C2CC(=O)Nc3c2c(C)nn3-c2nc3ccccc3[nH]2)cc2c1OCC(=O)N2 (stereo not given) | 74.6% | 76.2% | 94% | 80.8% | 67.1% | 56.9% | 71.4% | 66.8% | 58.5% | 79.2% |
| COc1ccc(C2=NN(C(=O)c3cc(OC)c(OC)c(OC)c3)C(c3ccc(Cl)cc3)C2)cc1OC (stereo not given) | -7.6% (active) | 58.3% | 55.7% | 44.1% | 14.3% | 31.6% | 4.89% (active) | 29.4% | 22.5% | 12.3% |
| O=C(NCCCNc1cc(-c2cn(-c3ccccc3)nc2-c2cccc(O)c2)ccn1)c1ccccc1 | 46% | 54.9% | 75.2% | 47% | 30.4% | 49.8% | 7.01% (active) | 21% | -29.8% (active) | -60.3% (active) |
| C=CCn1c(C)nc2cc(Nc3nc(N4CCCC4)nc4ccccc34)ccc21 | 88.6% | 97.7% | 113% | 90.6% | 81.2% | 81.3% | 127% | 74.6% | 75.9% | 92.6% |
| COc1cccc(-c2nn(-c3ccccc3)cc2-c2ccnc(NCCNC(=O)Nc3cccc(C(F)(F)F)c3)c2)c1 | 35.8% | 61% | 35.8% | 9.97% (active) | 7.98% (active) | 0.983% (active) | -17.9% (active) | 7.06% (active) | 22.7% | -13.3% (active) |
| COc1cc(/C=C/C(=O)c2c(C)nc3ccccc3c2/C=C/c2ccc(C)cc2)cc(OC)c1OC | 24.4% | 28.9% | 57.5% | 28.7% | -22.1% (active) | 69.7% | 24.1% | 73.1% | 28.4% | 46.2% |
| CS(=O)c1cccc(-c2ccc3nc(N)n(-c4ccc(C(F)(F)F)cc4)c(=O)c3c2)c1 (stereo not given) | 102% | 90.9% | 103% | 98% | 102% | 66.1% | 80.8% | 93.4% | 97.1% | 105% |
| Cc1ccc(-c2cc3c(cc2O)C2CCCCC2(N2CCOCC2)O3)cc1 (stereo not given) | 94.8% | 108% | 101% | 110% | 103% | 85.7% | 82.7% | 96.1% | 108% | 113% |
| CCN(CC)CCN1CC(O)=C(c2nc(-c3ccc(Cl)cc3)cs2)C1=N | 65.2% | 99.2% | 15.6% | -53.3% (active) | 8.48% (active) | -44.3% (active) | 49.8% | 46.8% | -68.5% (active) | -58.3% (active) |
| C=CCSc1nc2ccccc2cc1/C=N/O | 81.9% | 77.8% | 81.4% | 77.1% | 90.4% | 58.2% | 76.4% | 92.5% | 100% | 94.1% |
| O=C1CCC2=C3C4CCCCC4C(=O)C4CCCC(OC2C1)C34 (stereo not given) | -12.9% (active) | 92.6% | 18% | 34.5% | -18.6% (active) | -2.29% (active) | -32.4% (active) | 48.9% | -9.63% (active) | 75.3% |
| C=CCn1c(C)nc2cc(Nc3nc(Cl)nc4ccccc34)ccc21 | 97.9% | 90.1% | 109% | 108% | 99.2% | 91.9% | 97.4% | 81.4% | 87.8% | 126% |
| Cc1ccc(-n2c(-c3ccccc3)c(-c3ccccc3)c3c(SCC(=O)n4[nH]c(N)cc4=O)ncnc32)cc1 | 90.8% | 88.8% | 101% | 87.6% | 103% | 74.7% | 79.6% | 92.5% | 96.6% | 94.4% |
| CCCCCCCCCCCC(c1ccccc1)[N+](C)(C)C (stereo not given) | 15.7% | 21% | 57.3% | 16.9% | 16.4% | -16.5% (active) | 5.04% (active) | 28.2% | 20.5% | -74.7% (active) |
| c1ccc(Nc2nc(-c3ccccn3)cs2)nc1 | 19.1% | -9.64% (active) | 27.1% | 16.4% | -9.3% (active) | 63.6% | 26.3% | 11.2% | -2.41% (active) | 11.5% |
| COC(=O)[C@]12CC[C@@H](C)[C@H](C)[C@@H]1C1=CC[C@@H]3[C@@]4(C)C(C=O)=C[C@@](C)(COC(C)=O)C4=CC[C@@]3(C)[C@]1(C)CC2 | 7.56% (active) | 11.2% | 24.8% | -7.82% (active) | -29.1% (active) | -9.34% (active) | -30.5% (active) | 5.26% (active) | -33.7% (active) | -66.5% (active) |
